This is an account of results in PubChem BioAssay (Tox21).

Records with an inconclusive call do not appear. Entries that show only a call come without a potency. Values without a mark were called inactive. Activity calls are given as the source filed them. The call rests on the fitted dose curve; in most records, active means well fitted cell-killing curve with a large enough effect in the repeat runs; inconclusive means weak or mixed curves, or effect the other way; inactive means no such curve, though single readings can be large or run the other way.

A short description of this assay: qHTS assay to identify small molecule antagonists of the peroxisome proliferator-activated receptor gamma (PPARg) signaling pathway - cell viability counter screen (AID 743194). Further: nearly all actives have a fitted effect of over 55% in size. The conditions noted are these: PPARg-bla HEK293H viability, CellTiter-Glo luminescence, 17 h, co-treated with 50 nM rosiglitazone; series mostly up to 62.6 µM. From the text:
U.S. Tox21 Program National Center for Advancing Translational Sciences [NCATS] NIH Chemical Genomics Center [NCGC] U.S. Environmental Protection Agency [EPA] National Institutes of Environmental Health Sciences [NIEHS] National Toxicology Program [NTP] U.S. Food and Drug Administration [FDA] Tox21 Assay Overview: The peroxisome proliferator-activated receptors (PPARs) are lipid-activated transcription factors of the nuclear receptor superfamily with three distinct subtypes namely PPAR alpha, PPAR delta (also called PPAR beta) and PPAR gamma (PPARg). All these subtypes heterodimerize with Retinoid X receptor (RXR) and these heterodimers regulate transcription of various genes. PPAR-gamma receptor (glitazone receptor) is involved in the regulation of glucose and lipid metabolism. To identify the compounds that activate PPAR-gamma signaling, GeneBLAzer PPAR gamma UAS-bla HEK293H cell line (Invitrogen, Carlsbad, CA, USA) containing a beta-lactamase reporter gene under the control of an Upstream Activator Sequence (UAS) was used to screen the Tox21 compound library. The cytotoxicity of the Tox21 compound library against the PPARg-bla cell line was tested in parallel by measuring the cell viability using CellTiter-Glo assay in the same wells.
Tox21 Assay Protocol Summary: PPARg-bla cells were dispensed at 3000 cells/5uL/well in 1536-well black wall/clear bottom plates using a Multidrop Combi (Thermo Fisher Scientific, Waltham, MA) dispenser. After the assay plates were incubated at 37 C and 5% CO2 for 5 h, 23 nL of compounds dissolved in DMSO, positive controls or DMSO only was transferred to the assay plate by a Pintool station (Kalypsys, San Diego, CA), followed by addition of 1ul Rosiglitazone (50 nM, final concentration in the wells). The assay plates were incubated at 37 C for 17 h, and then 1 uL of LiveBLAzerTM B/G FRET substrate was added using a Bioraptr Flying Reagent Dispenser (FRD) workstation (Beckman Coulter, Indianapolis, IN, USA). The assay plates were incubated at room temperature for 1 h and fluorescence intensity was measured by an Envision plate reader (PerkinElmer, Shelton, CT). For cell viability readout that measures cytotoxicity, 4 ul/well of CellTiter-Glo reagent was added into the assay plates using a Flying Reagent Dispenser. After 30 min incubation at room temperature, the luminescence intensity in the plates was measured using a ViewLux plate reader (PerkinElmer).
Consider `CCc1cc(C2=C(C(=O)O)N(c3ccccc3C(F)(F)F)S(=O)(=O)c3ccccc32)cc2c1OCO2`, for which the Potency entry is “inactive”.

For `C=CCOC(=O)CCC1CCCCC1`, the Potency result is “inactive”.

As to `CCCCCCCCCCCc1ccccc1`, the Potency result was “inactive”.

On to `O=C(Nc1ccccc1)c1ccccc1O`, for which the Potency entry was “inactive”.

As for `O=[N+]([O-])c1ccc2[nH]ncc2c1`, the Potency entry is “inactive”.

For the compound `Cc1ccc(C(C)OC(=O)C2(C)CCC(C(=O)O)C2(C)C)cc1` (stereo not given), the Potency result was “inactive”.

Turning to `Nc1cc(C(=O)O)c(O)c(S(=O)(=O)O)c1`, the Potency result was “inactive”.

With `O=C(Cl)c1cc(C(=O)Cl)cc(C(=O)Cl)c1`, the Potency result is “inactive”.

Turning to `Brc1c2ccccc2c(Br)c2ccccc12`, the activity change, negative = cytotoxicity is 7.41% [at 5.95 µM].

On to `OCc1cc(C(O)CNCCCCCCOCCCCc2ccccc2)ccc1O` (stereo not given), for which the Potency result is “inactive”.

As for `Cc1ccc(N=Nc2c(O)c(C(=O)O)cc3ccccc23)c(S(=O)(=O)O)c1`, the Potency entry was “inactive”.

For the compound `CCNc1cc(O)ccc1C`, the Potency entry is “inactive”.

With `Clc1ccc2c(c1)CCc1cccnc1C2=C1CCNCC1`, the Potency entry is “inactive”.

Take `C=C(C)C(=O)OCC`: the Potency entry was “inactive”.

On to `CCCCCCCC#N`, for which the Potency entry was “inactive”.

Take `CC(C)Nc1ccc(NC(C)C)c2c1C(=O)c1ccccc1C2=O`: the Potency entry was “inactive”.

For `COc1cc2c(cc1OC)C(C(C(=O)N(CCc1ccc(OC)c(OC)c1OC)CCc1ccc(OC)c(OC)c1OC)c1ccccc1)=NCC2` (stereo not given), the Potency result was “inactive”.

Regarding `CC(=O)[O][Al][O]C(C)=O`, the Potency entry was “inactive”.

`CC(=O)c1ccc2c(c1)N(CCCN(C)C)c1ccccc1S2`: the Potency result is “inactive”.

For `CCCCCC[C@@H](O)C/C=C\CCCCCCCC(=O)OC`, the Potency entry is “inactive”.

As for `CC(=O)c1ccc2c(c1)N(CCCN1CCC(CCO)CC1)c1ccccc1S2`, the Potency result was “inactive”.

Regarding `C[C@H]1C[C@H]2[C@@H]3CCC4=CC(=O)C=C[C@]4(C)[C@@]3(Cl)[C@@H](O)C[C@]2(C)[C@@]1(O)C(=O)CO`, the Potency result is “inactive”.

For `C[Si](C)(CCCN)O[Si](C)(C)CCCN`, the Potency entry is “inactive”.

Take `Cc1oc2c(NC(=O)c3c(Cl)cccc3Cl)cccc2c1C(C)(C)O`: the Potency entry is “inactive”.

In the case of `COc1cc(Cl)ccc1Oc1ccc(Cl)cc1Cl`, the Potency entry was “inactive”.

As to `Cc1oc(-c2ccccc2)nc1CCOc1cccc2c1ccn2CCC(=O)O`, the Potency entry was “inactive”.

Regarding `CCCCCCCCCCCCCCCCOS(=O)(=O)O`, the Potency result was “inactive”.

In the case of `CC(COCCO)OCCO` (stereo not given), the Potency result is “inactive”.

With `CC1OC(=O)C(C)OC1=O` (stereo not given), the Potency entry is “inactive”.

With `O=S(=O)(Oc1ccc(Cl)cc1)c1ccccc1`, the Potency result was “inactive”.

Regarding `CCC(C)(C)CC`, the Potency entry was “inactive”.

Consider `Nc1ccc([N+](=O)[O-])c(C(F)(F)F)c1`, for which the Potency result was “inactive”.

Consider `CC(=O)NO`, for which the Potency entry was “inactive”.

Take `O=[N+]([O-])c1cccc(S(=O)(=O)O)c1`: the Potency entry was “inactive”.

Consider `CNC(=O)CN(CCN(CCN(CC(=O)[O-])CC(=O)NC)CC(=O)[O-])CC(=O)[O-].O.[Gd+3]`, for which the Potency result is “inactive”.

Turning to `CCOC(=O)COC(=O)c1cc(Oc2ccc(C(F)(F)F)cc2Cl)ccc1[N+](=O)[O-]`, the Potency entry is “inactive”.

As for `O=C1[C@H]2CCCC[C@H]2C(=O)N1CCCCN1CCN(c2nsc3ccccc23)CC1`, the Potency entry is “inactive”.

Consider `C[C@@H]1C[C@H]2O[C@@]3(O[C@@H]2C(C)(C)O)[C@H](O)[C@@]2(C)[C@@H]4CC[C@H]5C(C)(C)[C@@H](O[C@@H]6OC[C@@H](O)[C@H](O)[C@H]6O)CC[C@@]56C[C@@]46CC[C@]2(C)[C@@H]13`, for which the Potency entry was “inactive”.

As to `Nc1ccc(S(=O)(=O)Nc2ccccc2)cc1`, the Potency result is “inactive”.

For the compound `CC(C)O.CC(C)O.CCOC(=O)/C=C(\C)O.CCOC(=O)/C=C(\C)O.[Ti]`, the Potency result is “inactive”.
